HTR2A ag – mouse HTR2A agonism via beta-arrestin recruitment. CHO-K1 mHTR2A beta-arrestin complementation, luminescence; percent of 30 µM serotonin response. 360,000 compounds, 0.66% hits. AID 624169. P35363. activation, % at 7.6 µM;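 active = activation above a run cutoff, the mean activation of all tested compounds plus 3 SD, cut at about 14% in these data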;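 also: 0% = plate median of compound wells and 100% = 30 µM serotonin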
HTR5A inv ctr – counter-screen for OPRM1-OPRD1 inverse agonists: human HTR5A inverse agonism | P47898 | HTR5A cell line, luminescence | inhibition, % at 9.3 µM | 340,000 compounds, 0.083% hits | AID 504634; in the data active = inhibition mostly above about 23%, no sharp cut-off; inactive = mostly below about 18%;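 also: 0% = cells with DMSO and 100% = no-cell wells with DMSO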
HTR5A ag ctr – activates human HTR5A in OPRM1-OPRD1 agonist counter-screen; activation, % at 9.3 µM; 340,000 compounds, 0.61% hits; HTR5A agonist assay, luminescence, cell-based; P47898; in the data active = activation mostly above about 9.5%, no sharp cut-off; inactive = mostly below about 7.6%;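 also: 0% = cells with vehicle only and 100% = reference agonist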
OPRM1-OPRD1 inv – inverse agonist of human OPRM1-OPRD1 heterodimerization. 340,000 compounds, 0.21% hits. P35372+P41143. cell-based MOR-DOR heterodimer luminescence, inverse agonism. inhibition, % at 9.3 µM; in the data active = inhibition above about 22%, passing the limit was not always enough;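 also: 0% = cells with DMSO and 100% = wells without cells with DMSO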
Target sequence (P35372 whole entry, looked up): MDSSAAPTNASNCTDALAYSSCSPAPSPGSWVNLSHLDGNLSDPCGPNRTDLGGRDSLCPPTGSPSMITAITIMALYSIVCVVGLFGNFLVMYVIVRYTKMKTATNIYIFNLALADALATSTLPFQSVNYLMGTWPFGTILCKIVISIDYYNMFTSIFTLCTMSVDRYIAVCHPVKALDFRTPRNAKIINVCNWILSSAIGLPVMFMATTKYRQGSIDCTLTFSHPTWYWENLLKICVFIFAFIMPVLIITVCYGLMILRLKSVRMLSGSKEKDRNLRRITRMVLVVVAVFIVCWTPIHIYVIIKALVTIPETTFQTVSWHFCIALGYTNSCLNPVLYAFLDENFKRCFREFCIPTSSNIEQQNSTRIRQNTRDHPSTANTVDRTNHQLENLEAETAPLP
Target sequence (P41143 whole entry, looked up): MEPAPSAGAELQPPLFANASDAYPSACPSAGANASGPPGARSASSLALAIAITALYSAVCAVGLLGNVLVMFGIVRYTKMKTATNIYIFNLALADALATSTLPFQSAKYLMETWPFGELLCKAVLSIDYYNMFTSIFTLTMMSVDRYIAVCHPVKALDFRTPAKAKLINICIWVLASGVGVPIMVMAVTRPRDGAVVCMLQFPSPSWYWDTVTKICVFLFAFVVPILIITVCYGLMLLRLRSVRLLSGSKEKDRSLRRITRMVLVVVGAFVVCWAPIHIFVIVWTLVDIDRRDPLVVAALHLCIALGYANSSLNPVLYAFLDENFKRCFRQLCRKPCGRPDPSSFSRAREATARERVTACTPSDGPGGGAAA
OPRM1-OPRD1 ag – OPRM1-OPRD1 heterodimerization agonism. P35372+P41143. cells, luminescence. activation, % at 9.3 µM. 340,000 compounds, 0.3% hits. AID 504326; in the data active = activation above about 18%;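 also: 0% = vehicle-treated cells and 100% = reference agonist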
Numbers without * were called inactive; / = no result given. This is a sample that favours compounds with a hit; in the whole collection about 1.6% have one here.

SMILES	HTR2A ag	HTR5A inv ctr	HTR5A ag ctr	OPRM1-OPRD1 inv	OPRM1-OPRD1 ag
O=C(COC(=O)c1cc(S(=O)(=O)NCc2ccccc2)ccc1O)NCc1ccccc1	-2	-20	6	8	-2
CC1=NNC(=O)/C1=C\c1cn(-c2ccccc2)nc1-c1ccc(F)cc1	1	-46	17*	-34	7
CC(C)(C)c1ccc(OCc2ccc(C(=O)N/N=C/c3ccc(O)c(O)c3)cc2)cc1	2	-22	8.8*	-24	5
O=C(O)COCC(=O)Nc1ccc(-n2cnnn2)cc1	0	-27	11*	-6	1
CCn1c(C)cc2c(c1=O)C(c1ccc3c(c1)OCO3)C(C#N)=C(N)O2 (stereo not drawn)	15*	-8	-3	-5	1
COc1cccc(NC(=O)Nc2nc(-c3ccc(OC)c(OC)c3)cs2)c1	9	-68	25*	-154	29*
O=C(Nc1ccccc1C(=O)O)c1ccccc1	3	-11	-3	0	0
CC(C)=CCCC(C)c1cc(C(=O)NCCc2ccc(O)cc2)c(N)s1 (stereo not drawn)	-7	/	/	/	/
Cc1ccc2nc(N3CCOCC3)c(C=O)cc2c1	7	8	-3	12	-2
O=C(Nc1ccc(N2CCN(C(=O)c3ccco3)CC2)c(Cl)c1)c1cc2ccccc2o1	11	16	14*	-38	6
Cc1ccccc1Oc1ccc2c(c1)[C@@H]1C[C@H](N(C)C(=O)c3ccco3)[C@H]([C@H](C)O)C(=O)N1CC2	-7	/	/	/	/
Nc1ccn(C2C=CC(CO)O2)c(=O)n1 (stereo not drawn)	-5	/	/	/	/
CCCCCC(=O)OCc1ccc(C2=CC(=O)CC(C)(C)C2=O)cc1	2	/	/	/	/
O=C1Nc2ccccc2C1=Nc1ccc(Cl)cc1	2	14	-4	64*	-14
Cc1ccc(Cn2cc(CN3CC(N4CCN(CCO)CC4)CS3(=O)=O)nn2)cc1 (stereo not drawn)	2	/	/	/	/
COC(=O)c1ccc(NC(=O)C2CCCN(S(=O)(=O)c3cnc[nH]3)C2)cc1 (stereo not drawn)	17*	8	-3	-1	0
CCc1nnc(NC(=O)c2nc(S(=O)(=O)Cc3cccc(C)c3)ncc2Cl)s1	-3	-34	9.1*	-6	1
CCOC(=O)[C@]12CCCC=C1N(Cc1ccc(Cl)cc1Cl)C(=O)[C@H](CC(=O)NCc1ccc(OC)c(OC)c1)C2	5	/	/	/	/
Fc1ccccc1N=C1NN=C(c2ccccc2)CS1	1	-52	11*	14	-3
CC(C)(C)C(c1nc2ccccc2[nH]1)n1c(-c2cc(Cl)cc(Cl)c2)nc2ccccc21 (stereo not drawn)	10	/	/	/	/
CC(C)(C)n1nnnc1C(c1ccccc1)N1CCN(CCN2CCOCC2)CC1 (stereo not drawn)	-4	/	/	/	/
Cc1noc(C)c1COC(=O)c1ccc2c(c1)S(=O)(=O)c1ccccc1C2=O	0	-34	10*	-39	7
CCCOc1ccc(C(=O)NC(=S)NNC(=O)c2c(-c3ccccc3)noc2C)cc1	0	44*	-12	46*	-9
CCCCCCCN(C(=O)CCl)c1cccc(C)c1	5	-129	84*	-426	79*
CCN1CCN(C(=O)c2ccc3c(=O)n(C4CCCC4)c(=S)[nH]c3c2)CC1	-3	12	9.3*	9	-2
SMILES	HTR2A ag	HTR5A inv ctr	HTR5A ag ctr	OPRM1-OPRD1 inv	OPRM1-OPRD1 ag
CC(C)NC(=S)N/N=C1\CCCc2ccccc21	8	-29	11*	-14	3
Clc1ccc(CN2CCc3c([nH]c4ccccc34)C2)cc1Cl	3	-52	14*	-50	10
CC1(C(=O)NCc2ccc(Cl)cc2)CCN1C(=O)c1cccc(F)c1 (stereo not drawn)	1	/	/	/	/
Cn1c(C(=O)NCc2ccccn2)cc2c(=O)n(C)c3ccccc3c21	-5	-36	13*	13	-3
COC(=O)[C@]12CCCCC=C1N(Cc1ccc3c(c1)OCO3)C(=O)[C@H](CC(=O)N1CCN(C(=O)c3ccco3)CC1)C2	3	/	/	/	/
CC(C)c1ccc(C2C3=C(COC3=O)Nc3cc4c(cc32)OCO4)cc1 (stereo not drawn)	-3	-45	17*	-51	11
COCCN1C=C2C(=O)C(C)(OC(=O)c3cccs3)C(=O)C=C2C=C1CCCC(=O)OC (stereo not drawn)	3	3	14*	2	0
Cc1ccc(NC(=O)c2ccc(NC(=O)c3ccccc3)cc2)cc1C	-4	-2	13*	-24	5
